Our source for the Potency values is PubChem BioAssay (Tox21).

Inconclusive results are not listed. Where a call stands in place of a potency, no number is given. Calls of active or inactive are those of the source. Calls follow the shape of the dose curve; as a rule, active = well fitted activation curve with a large enough effect in the repeat runs; inconclusive = weak or mixed curves; inactive = flat fitted curve, though single readings scatter.

The experiment is described as follows: A CellTox Green Cytotoxicity Assay to monitor cytotoxicity in HEK293 cells - 32 hour (AID 1224881). Also: nearly all actives have a fitted effect of over 40% in size. Conditions: CellTox Green fluorescence; series mostly up to 76.8 µM. An excerpt:
National Center for Advancing Translational Sciences [NCATS]
NIH Chemical Genomics Center [NCGC]
U.S. Environmental Protection Agency [EPA]
National Institutes of Environmental Health Sciences [NIEHS]
National Toxicology Program [NTP]
Cell-based models are critical for drug discovery. Determining the natural cytotoxic effects resulting from test compounds is an essential research activity. A CellTox Green Cytotoxicity Assay to monitor cytotoxicity in real time of continues cell culture during 40 hours of the compound treatment was used to screen Tox21 10K library compounds in Hek293 cells. CellTox Green Cytotoxicity Assay is a nonlytic, homogeneous, biofluorescent method to measure cytotoxicity in cell culture after experimental manipulation. The assay system uses a proprietary asymmetric cyanine dye that is excluded from viable cells but preferentially stains the dead cell's DNA. […] Viable cells produce no appreciable increases in fluorescence. Therefore, the fluorescence signal produced by the binding interaction with dead cell DNA is proportional to cytotoxicity.
The mixture of Hek293 cell suspension and reagents were dispensed at 600cells/6 ul/well in 1536-well tissue culture treated black solid bottom plates using a Multidrop dispenser. After the assay plates were incubated at a 37 C/5% CO2 incubator for 5 hours, 23 nL of compounds dissolved in DMSO, positive and negative controls was transferred to the assay plate by a pintool work station. The plates were incubated at 37 C for 40 hours. The fluorescence intensity were measured at 0h, 8h, 16h, 24h, 32h and 40h time points using ViewLux plate reader during compound treatment.
Turning to `CCn1c(=O)c2c(nc(/C=C/c3ccc(OC)c(OC)c3)n2C)n(CC)c1=O`, the Potency result was “inactive”.

Take `C[N+](C)(C)CC[N+]1(C)Cc2c(Cl)c(Cl)c(Cl)c(Cl)c2C1`: the Potency result is “inactive”.

`Nc1ccc2cc(S(=O)(=O)O)ccc2c1`: the Potency result was “inactive”.

As to `CCCCCCC(CCCCCCCCCCC(=O)OCC(COC(C)=O)OC(C)=O)OC(C)=O` (stereo not given), the Potency entry is “inactive”.

For the compound `CCCC(C)C(=O)O` (stereo not given), the Potency entry was “inactive”.

Take `CC(C)c1cccc(O)c1`: the Potency result is “inactive”.

Take `COc1cc(C)cc(O)c1`: the Potency result is “inactive”.

Regarding `CCCCNc1ccccc1`, the Potency entry is “inactive”.

For `Oc1cc(O)c2c(c1)O[C@H](c1ccc(O)c(O)c1)[C@H](O)C2`, the Potency entry is “inactive”.

`CCC(C)(C)C1CCC(OC)CC1` (stereo not given): the Potency entry is “inactive”.

For `OC1OC[C@@H](O)[C@H](O)[C@H]1O` (stereo not given in full), the Potency entry was “inactive”.

`COc1cc(CCC(C)=O)ccc1O`: the Potency result was “inactive”.

`O=C(O)/C=C/c1ccc(/C=C/C(=O)O)cc1`: the Potency entry is “inactive”.

`CCC(=O)/C=C/c1ccc(OC)cc1`: the Potency entry is “inactive”.

Take `CN1[C@@H]2CC[C@H]1CC(NC(=O)n1c(=O)[nH]c3ccccc31)C2` (stereo not given in full): the Potency result was “inactive”.

With `CC(=O)NC(Cc1ccccc1)C(=O)O` (stereo not given), the Potency entry is “inactive”.

`NCCN1CCNC1=O`: the Potency result was “inactive”.

As to `NS(=O)(=O)c1cc2c(cc1Cl)NC(CSCc1ccccc1)=NS2(=O)=O`, the Potency entry was “inactive”.

For `COC(=O)c1ccc(C(=O)OC)c(C(=O)OC)c1`, the Potency entry was “inactive”.

With `CCCCCCCCCCCCI`, the Potency result was “inactive”.

As for `OCCN1C[C@H](O)[C@@H](O)[C@H](O)[C@H]1CO`, the Potency entry was “inactive”.

For `CCCCCCCCCCCl`, the Potency result is “inactive”.

Regarding `CC(O)CN(CCCN(C)C)CCCN(C)C` (stereo not given), the Potency entry was “inactive”.

With `CC(C)CCCCCCN`, the Potency entry is “inactive”.

For `O=C(O)c1cccc(C(=O)O)n1`, the Potency entry was “inactive”.

Take `CC(C)=CCC/C(C)=C/C(=O)O`: the Potency entry is “inactive”.

Consider `CCN1CCN(c2cc3c(cc2F)c(=O)c(C(=O)O)cn3C2CC2)CC1`, for which the Potency result was “inactive”.

For `CCC(=O)Nc1cccc(N)c1`, the Potency result is “inactive”.

Turning to `O=C1C(CCS(=O)c2ccccc2)C(=O)N(c2ccccc2)N1c1ccccc1` (stereo not given), the Potency entry was “inactive”.

In the case of `CC1(C)OC(=O)Nc2ccc(Br)cc21`, the Potency result was “inactive”.

With `CCCCC1CCCCC(=O)O1` (stereo not given), the Potency entry is “inactive”.

Consider `CCCc1ccc(N)cc1`, for which the Potency entry was “inactive”.

With `CC1=CC(=O)CCC1`, the Potency result was “inactive”.

Take `C=C(C)C1CC=C(C)C(O)C1` (stereo not given): the Potency entry was “inactive”.

Take `Cc1nc(-c2ccc(OCC(C)C)c(C#N)c2)sc1C(=O)O`: the Potency result is “inactive”.

As to `C=CCn1c(=O)n([C@@H]2O[C@H](CO)[C@@H](O)[C@H]2O)c2nc(N)[nH]c(=O)c21`, the Potency entry is “inactive”.

As for `O=S(=O)(c1cccc2cnccc12)N1CCCNCC1`, the Potency entry is “inactive”.

Consider `c1cc(CN2CCCCC2)cc(OCCCNc2nc3ccccc3s2)c1`, for which the Potency entry was “inactive”.

On to `COc1cccc(OC)c1`, for which the Potency entry was “inactive”.

As for `Nc1nc(F)nc2c1ncn2[C@@H]1O[C@H](CO)[C@@H](O)[C@@H]1O`, the Potency result was “inactive”.
